This is an account of results in PubChem BioAssay (NCI).

Some test systems named below: NCI-H23 lung; NCI-H226 lung; NCI-H322M lung; HOP-62 NSCLC; NCI-H460 lung; HOP-92 NSCLC; NCI-H522 lung; A549/ATCC NSCLC; 786-0 renal; COLO 205 colon.
Common to all, as to test: NCI-60 one-dose screen, 48 h (100 = growth as untreated, 0 = no growth, -100 = all killed)
What all share (details): 10 µM unless noted

SMILES strings stand for the structures. About 83,000 compounds went through this panel and 20% of them were active in at least one assay; those are over-represented in the sample as a whole.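 The test compound was applied at a single concentration to cells in 96-well plates for 48 hours, and percent growth was recorded.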 Values without a mark were called inactive. The source made the active and inactive calls. How the source made its calls: active means growth percent below 10; inactive means the rest.

For `COc1cc(OC)c(NC(=O)c2cc3ccccc3cc2O)cc1Cl`, the growth is 10.7% in the assay with NCI-H23 lung; 77% in the assay with NCI-H226 lung; 40.2% in the assay on NCI-H322M lung; 68.2% in the assay on HOP-62 NSCLC; 11.2% in the assay on NCI-H460 lung; -31.2% (active) in the assay on HOP-92 NSCLC. In addition, the growth in the assay with NCI-H522 lung was -19.9% (active); with A549/ATCC NSCLC it was 32.1%; with 786-0 renal, 27.4%; in the assay with COLO 205 colon, 66.6%.

For `[O-]/[N+](=C\c1ccc(-n2cc(Cc3ccccc3Cc3cn(-c4ccc(/C=[N+](/[O-])c5ccccc5)cc4)nn3)nn2)cc1)c1ccccc1`, the growth in the assay with NCI-H23 lung is 94.7%; with NCI-H226 lung it was 101%; in the assay on NCI-H322M lung, 93.3%; in the assay on HOP-62 NSCLC, 100%; with NCI-H460 lung it was 108%; in the assay on HOP-92 NSCLC, 112%. Moreover, the growth in the assay on NCI-H522 lung is 97%; in the assay on A549/ATCC NSCLC it was 105%; with 786-0 renal, 97.5%; with COLO 205 colon, 107%.

`Nc1n[nH]c2ccc([C@H]3[C@@H]4C5CCC(C5)[C@@H]4c4c(ccc5[nH]ncc45)N3S(=O)(=O)C3CC3)cc12` (stereo not given in full): the growth in the assay with NCI-H23 lung was 16.3%; in the assay with NCI-H226 lung it was -16.9% (active); with NCI-H322M lung it was 38.6%; in the assay on HOP-62 NSCLC it was 41.1%; with NCI-H460 lung, 5.9% (active); with HOP-92 NSCLC it was 67.7%. Besides, the growth in the assay with NCI-H522 lung is 7.23% (active); with A549/ATCC NSCLC, 17.1%; in the assay with 786-0 renal it was 31.3%; in the assay with COLO 205 colon it was -0.398% (active).

As to `O=C1NC(=O)C(Cc2ccc(OCc3ccc(-c4ccc(Cl)cc4Cl)cc3)cc2)S1` (stereo not given), the growth in the assay on NCI-H23 lung was 46.9%; in the assay with NCI-H226 lung, 74.5%; with NCI-H322M lung, 90.8%; with HOP-62 NSCLC it was 66.4%; in the assay on NCI-H460 lung it was 58.5%; in the assay on HOP-92 NSCLC it was 53.7%. Further, the growth in the assay on NCI-H522 lung was 26.8%; with A549/ATCC NSCLC it was 39.4%; in the assay on 786-0 renal, 63.8%; in the assay on COLO 205 colon, 90.4%.

As for `COc1ccc2c(c1)CC[C@H](O)/C2=C/c1cc(OC)c(OC)c(OC)c1`, the growth was 30.3% with NCI-H23 lung; 40.8% in the assay on NCI-H226 lung; 60.5% in the assay with NCI-H322M lung; 34.9% in the assay on HOP-62 NSCLC; 4.68% (active) in the assay with NCI-H460 lung; 5.25% (active) in the assay with HOP-92 NSCLC. Also, the growth was -19.2% (active) in the assay on NCI-H522 lung, 13.7% in the assay on A549/ATCC NSCLC, 16.1% with 786-0 renal and -48.8% (active) with COLO 205 colon.

On to `CN(C)CCNC(=O)c1ccc(-c2nc3ccc4[nH]ncc4c3c3c2C2CCC3C2)cc1` (stereo not given), for which the growth is 32.2% in the assay on NCI-H23 lung; 49.3% in the assay on NCI-H226 lung; 58.8% in the assay on NCI-H322M lung; 46.6% with HOP-62 NSCLC; 11.8% with NCI-H460 lung; 101% in the assay with HOP-92 NSCLC. Further, the growth was -28.8% (active) in the assay with NCI-H522 lung, 14.2% in the assay with A549/ATCC NSCLC, 28.3% in the assay on 786-0 renal and 18.6% in the assay with COLO 205 colon.

For the compound `Cc1cc(N2CCN(CC(=O)Nc3ccc4c(ccn4C)c3)CC2)nc(N2CCCCCC2)n1`, the growth is 99.9% with NCI-H23 lung; 97.9% in the assay on NCI-H226 lung; 92.9% with NCI-H322M lung; 80.2% in the assay on HOP-62 NSCLC; 101% in the assay on NCI-H460 lung; 60.5% with HOP-92 NSCLC. Further, the growth with NCI-H522 lung was 73.3%; in the assay with A549/ATCC NSCLC, 85.3%; in the assay with 786-0 renal, 93.8%; in the assay with COLO 205 colon, 81.1%.

As for `O=C(/C=C/c1cccc(Cl)c1)c1cccc(OCCCOc2cccc(C(=O)/C=C/c3cccc(Cl)c3)c2)c1`, the growth in the assay with NCI-H23 lung is 89.2%; with NCI-H226 lung, 96.3%; in the assay with NCI-H322M lung, 106%; with HOP-62 NSCLC it was 102%; in the assay on NCI-H460 lung, 103%; in the assay on HOP-92 NSCLC it was 66.8%. The growth with NCI-H522 lung was 87.4%; in the assay with A549/ATCC NSCLC, 100%; in the assay with 786-0 renal, 98.8%; in the assay with COLO 205 colon it was 106%.

With `CC1(C)CC(=O)C2=C(C1)N(c1ccc(OC(F)(F)F)cc1)C(N)=C(C#N)C2c1ccc(Br)cc1F` (stereo not given), the growth was 75.8% in the assay on NCI-H23 lung; 33.1% in the assay with NCI-H226 lung; 59.1% in the assay on NCI-H322M lung; 6.8% (active) with HOP-62 NSCLC; 25.3% with NCI-H460 lung; 39.8% in the assay on HOP-92 NSCLC. The growth in the assay on NCI-H522 lung is 88.6%; with A549/ATCC NSCLC, 44.1%; in the assay on 786-0 renal, 35.7%; with COLO 205 colon it was 93.8%.

For the compound `COc1cc(-c2csc(NC(=O)c3ccc(N4CCOCC4)c(C(F)(F)F)c3)n2)cc(OC)c1OC`, the growth in the assay with NCI-H23 lung was 15.7%; in the assay with NCI-H226 lung it was 41.6%; in the assay with NCI-H322M lung, 70.3%; in the assay with HOP-62 NSCLC it was 34.2%; in the assay with NCI-H460 lung, 46.2%; with HOP-92 NSCLC it was 57.6%. In addition, the growth is 14.3% in the assay with NCI-H522 lung, 31.9% in the assay on A549/ATCC NSCLC, 37% with 786-0 renal and 18.9% with COLO 205 colon.

Consider `COc1ccc(-c2ccc(=O)oc2-c2cc(OC)c(OC)c(OC)c2)cc1O`, for which the growth in the assay on NCI-H23 lung was 25.9%; in the assay on NCI-H226 lung, 42.7%; in the assay with NCI-H322M lung, 43.5%; in the assay on HOP-62 NSCLC it was -29% (active); in the assay with NCI-H460 lung, -18% (active); in the assay with HOP-92 NSCLC, 89%. In addition, the growth was -11.7% (active) in the assay with NCI-H522 lung, 15.9% in the assay on A549/ATCC NSCLC, -6.12% (active) in the assay on 786-0 renal and 12.5% in the assay on COLO 205 colon.

As to `c1cc2c(ccc3[nH]c(-c4ccc5[nH]ncc5c4)c4c(c32)CCCC4)n1`, the growth in the assay with NCI-H23 lung was 74.3%; with NCI-H226 lung, 58.6%; with NCI-H322M lung, 92.2%; in the assay with HOP-62 NSCLC, 42.5%; with NCI-H460 lung it was 22.3%; in the assay on HOP-92 NSCLC it was 40%. The growth with NCI-H522 lung was 47.4%; with A549/ATCC NSCLC, 32.5%; in the assay with 786-0 renal, 56%; in the assay with COLO 205 colon, 58%.

Turning to `COc1ccc(C2=C(Nc3ccc(C(=O)Nc4ccccc4)cc3)C(=O)N(C)C2=O)cc1`, the growth in the assay on NCI-H23 lung was 88.7%; in the assay on NCI-H226 lung it was 95.2%; with NCI-H322M lung it was 88.7%; with HOP-62 NSCLC it was 72.2%; in the assay with NCI-H460 lung it was 108%; in the assay on HOP-92 NSCLC it was 117%. For the same compound, the growth in the assay with NCI-H522 lung is 59.9%; in the assay on A549/ATCC NSCLC, 78.2%; with 786-0 renal it was 105%; in the assay with COLO 205 colon, 105%.

Regarding `Nc1ncnc2c1c(-c1cccc(Cl)c1)nn2CC(=O)N1CCOCC1`, the growth with NCI-H23 lung was 97.5%; in the assay on NCI-H226 lung, 93%; in the assay on NCI-H322M lung, 102%; in the assay with HOP-62 NSCLC, 109%; in the assay with NCI-H460 lung, 107%; in the assay on HOP-92 NSCLC, 105%. Also, the growth in the assay on NCI-H522 lung was 102%; in the assay with A549/ATCC NSCLC it was 99.9%; in the assay with 786-0 renal, 94.8%; in the assay with COLO 205 colon, 116%.

Regarding `O=C1/C(=C/c2cccc(F)c2)CN(C(=O)C(Cl)Cl)C/C1=C\c1cccc(F)c1`, the growth was -75.3% (active) in the assay on NCI-H23 lung; 0.29% (active) in the assay on NCI-H226 lung; -44.1% (active) in the assay with NCI-H322M lung; -25.8% (active) in the assay with HOP-62 NSCLC; -63% (active) with NCI-H460 lung; -58% (active) with HOP-92 NSCLC. In addition, the growth in the assay on NCI-H522 lung is -80.3% (active); with A549/ATCC NSCLC, -28.7% (active); in the assay with 786-0 renal it was -77% (active); with COLO 205 colon, -60% (active).
